Screening results as filed in PubChem.
Most compounds without a hit are left out; they make up all but 21% or so of the library.
Shiga inhibitor = A qHTS for Small Molecule Inhibitors of Shiga Toxin. Vero cells, Shiga toxin protein synthesis inhibition reporter. inhibition, % at 38.7 µM. 290,000 compounds, 9.2% hits; in the data active = inhibition mostly above about 28%, no sharp cut-off; inactive = mostly below about 43%; note: 0% is about no effect
Pf growth 48h = Primary qHTS for delayed death inhibitors of the malarial parasite plastid, 48 hour incubation | P. falciparum luciferase growth in erythrocytes, 48 h | Potency, µM (highest dose often 28.7 µM), for the others: at the top dose activity change, negative = inhibition, hits mostly inhibitors | 310,000 compounds, 5.9% hits | AID 504832, 2011; note: potency is the fitted concentration of half-maximal effect; % is set by controls: 0 for no effect and ±100 for the full control effect
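Read-out is firefly luciferase luminescence from an integrated reporter in P. falciparum, so falling signal marks reduced parasite growth. Infected erythrocytes were at 2% hematocrit and 0.1% parasitemia (final) in Albumax-supplemented RPMI 1640.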
SARS PLpro yeast = qHTS of Yeast-based Assay for SARS-CoV PLP. S. cerevisiae expressing SARS-CoV PLpro, growth rescue. 330,000 compounds, 0.19% hits. Potency, µM (top dose mostly 32.9 µM), for inactives: top-dose activity, positive = growth rescue, usual class: activators. AID 485353, 2010; calls by dose curve; note: potency is the fitted concentration of half-maximal effect; 0% is about no effect; nearly all actives have a fitted effect of over 55% in size
NS1 inh = qHTS Assay for Inhibitors of Influenza NS1 Protein Function | Potency, µM (titrated, usually from 46.1 µM), for inactives: at the highest dose activity, positive = more growth | 270,000 compounds, 0.4% hits; calls by dose curve; note: potency is the fitted concentration of half-maximal effect; actives are rising curves; nearly all actives have a fitted effect of over 50% in size
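In this qHTS, NS1 from influenza A is expressed in budding yeast, where it slows growth. Cells are switched from glucose to 2% galactose medium (pH 6.0, -URA), treated with compound, and growth recovery is read at OD600.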
Pf growth 96h = Primary qHTS for delayed death inhibitors of the malarial parasite plastid, 96 hour incubation | Potency, µM (top dose mostly 28.7 µM), without a hit: at the highest dose activity change, negative = inhibition, hits mostly inhibitors | 320,000 compounds, 6.9% hits | P. falciparum luciferase reporter growth, 96 h; note: potency is the fitted concentration of half-maximal effect; % is set by controls: 0 for no effect and ±100 for the full control effect
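Erythrocytes infected with luciferase-expressing P. falciparum were dispensed at 2% hematocrit and 0.05% parasitemia (final), then incubated with compounds 96 hours at 37 C in 5% CO2. Luminescence after detection reagent addition reported growth.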
Cycloheximide cs = Cycloheximide Counterscreen for Small Molecule Inhibitors of Shiga Toxin | cell reporter, cycloheximide protein synthesis inhibition counterscreen | 300,000 compounds, 12% hits | max response, %; in the data active = max response mostly above about 13%, no sharp cut-off; inactive = mostly below about 14%; note: read at 38.3 µM for the half of the compounds with a filed dose; 0% is about no effect
* hit, by the source's call; i = inactive; ? = inconclusive; nt = not tested or not shown; [ ] = another dose, or the depositor's remark. Unless noted, calls come from the whole dose curve; as a rule, active = well fitted inhibition curve with a large enough effect; inconclusive = small, poorly fitted or top-dose-only effect, or another doubt; inactive = no such curve, though single readings can be large or run the other way.

SMILES | Shiga inhibitor | Pf growth 48h | SARS PLpro yeast | NS1 inh | Pf growth 96h | Cycloheximide cs
Cc1cc(NC(=O)NC(=O)c2ccc(F)cc2F)n[nH]1 | 43* | 176% | 0% | -1% | ? | 19*
O=c1c2ccccc2nc(-c2ccco2)n1Cc1ccccc1 | 130* | 53% | nt | -15% | ? | 57*
CN1C(=O)C(CC(=O)Nc2ccc(F)cc2)N(Cc2cccs2)C1=S (configuration not stated) | -5 | ? | 0% | 2% | ? | -1
C/C(=N\NC(=O)c1ccc2c(c1)OCO2)c1cccnc1 | 90* | 18% | -1% | -8% | -7% | 37*
O=C(N[C@H]1CC1c1ccccc1)c1ccc([N+](=O)[O-])cc1 (some centres not stated) | 112* | 92% | -4% | -4% | 211% | 46*
Cc1cccc(OC2CCN(Cc3c(C(=O)N4CCCC4)nc4ccccn34)CC2)c1 | -3 | -14% | 0% | 0% | ? | -6
COc1ccc(Nc2nc(OC)nc(N3CCOCC3)n2)cc1 | 5 | -4% | -1% | -4% | -11% | 9
COc1ccc(CN(CCc2ccccc2)Cc2ccccc2)cc1OC | 14 | 8.3µM* | 1% | 0% | ? | 9
O=C1Nc2ccccc2C(O)(C(=O)NCc2ccco2)N1c1ccccc1 (configuration not stated) | -18 | -6% | ? | 6% | ? | -4
COCC(=O)Nc1cc(Cl)c(OC)cc1OC | 10 | 12% | -8% | -14% | 6% | -1
Cc1ccc(OCCC(=O)OCC(=O)Nc2cc(S(=O)(=O)N(C)C)ccc2C)cc1 | 5 | -9% | -2% | nt | 3% | 8
CCn1c(Sc2ccc(N)cc2Cl)nc2ccccc21 | -13 | -5% | 5% | -30% | 2% | -3
CCOC(=O)c1ccc(NC(=O)COc2ccc(CNC3CCCCC3)cc2OC)cc1 | 5 | 4.7µM* | 0% | 1% | 28% | 10
COc1ccc(C(=O)Nc2cccc(N(C)S(C)(=O)=O)c2)cc1OC | 60* | 138% | -6% | 7%[9.22 µM] | 75% | 26*
CC1CCN(C(=O)CCNS(=O)(=O)c2ccccc2)CC1 | 56* | 62% | 0% | ? | ? | 22*
Cc1ccc2nc(C)cc(C(=O)Nc3nccs3)c2c1 | -1 | 0% | 1% | -5% | 11% | -5
COc1ccccc1N1CCN(/N=C/C=C\c2ccccc2[N+](=O)[O-])CC1 | 45* | -24% | -4% | nt | ? | 43*
Cc1nc(COc2ccc(C(=O)Nc3ccccc3N3CCOCC3)cc2)cs1 | 26* | -19% | -5% | -22% | ? | 9
Cc1ccc(CNC(=O)Cn2nnc(C(=O)Nc3cccc(C)c3C)c2N)cc1 | -8 | 9% | 3% | -3% | ? | -1
O=C(O)c1ccc(N2C(=O)Nc3ccccc3N2O)cc1 | -4 | 34% | -2% | nt | 7% | 2
CN(C)Cc1c(C(=O)N/N=C/C=C/c2ccccc2)nnn1-c1nonc1N | -1 | -9% | 22% | ? | -30% | 29*
CC(SC#N)C(=O)C12CC3CC(CC(C3)C1)C2 (configuration not stated) | -6 | 13µM* | -11% | nt | 30% | 16
COc1cc(C2C(N3C(=O)c4ccccc4C3=O)C(=O)N2c2cccc(C)c2)cc(OC)c1OC (configuration not stated) | 10 | 4% | -26% | 18% | ? | 4
CCOc1ccc(C(=S)NC2CCCCC2)cc1 | 139* | 93% | 3% | 1% | 127% | 52*
c1ccc2c(c1)Nc1nccnc1S2 | 128* | 67% | -21% | -2% | 84% | 28*
SMILES | Shiga inhibitor | Pf growth 48h | SARS PLpro yeast | NS1 inh | Pf growth 96h | Cycloheximide cs
FC(F)(F)c1ccc(Sc2nnc(-c3cccs3)n2CC2CCCO2)nc1 (configuration not stated) | -8 | 0% | 1% | -3% | nt | 1
CCOC(=O)N1CCC(N2Cc3cccc(C(=O)N4CCN(c5cccc(C)c5C)CC4)c3C2=O)CC1 | 14 | 10µM* | -3% | nt | ? | -2
Nc1nc(=O)c2[nH]cnc2n1O | nt | nt | nt | 0% | nt | nt
CCN(CC)CCC(c1ccc2c(c1)OCO2)c1c(O)cc(OC)cc1OC (configuration not stated) | 14 | 1.5µM* | 2% | -1% | 2.9µM* | 1
CC1=NN(c2ccc(Br)cc2)C(=O)/C1=C/c1ccc(-c2ccccc2C(=O)O)o1 | nt | -10% | 5% | 3% | 0% | -1
Clc1ccc(-n2ncc3c(NCc4ccco4)ncnc32)cc1 | -10 | 13% | 4% | 9% | 27% | 2
CCOc1ccc2oc(C(=O)O)c(C)c2c1 | 23 | 44% | 2% | 2% | 56% | 26*
Cc1ccc(C(=O)OCC(=O)N2CCOCC2)c(C)c1 | 39 | 37% | 1% | -3% | 61% | 18*
CCCCCC(=O)N/N=C/c1ccco1 | 15 | 27% | -9% | 3% | 13µM* | 6
Nc1nc2nc(-c3ccccc3)cc(C(F)(F)F)c2s1 | -7 | -1% | 0% | 2% | -5% | -1
Cc1cc(OCC(=O)N2CCOCC2)ccc1[N+](=O)[O-] | 58* | 93% | 0% | 4% | 144% | 25*
CCn1nc(C(=O)N[C@@H](CCSC)c2nc3ccccc3[nH]2)c2ccccc2c1=O | 23 | nt | 3% | -14% | ? | 25*
O=C(Nc1ccon1)c1cc2c(s1)CCCCCC2 | 64* | 3.7µM* | -15% | -42% | nt | 30*
CC(OC(=O)CCCNC(=O)c1ccc(Cl)cc1)C(=O)N(C)Cc1ccccc1 (configuration not stated) | -7 | 24% | 0% | -17% | -15% | -1
CCCC(=O)NCCCc1nc2ccccc2n1C | 1 | 16% | 6% | -7% | ? | 0
COc1ccc(-c2noc(CNC(=O)c3ccoc3C)n2)cc1OC | 3 | 4% | 1% | -47% | 5% | -3
O=c1sc(N2CCN(c3ccccc3F)CC2)nc2ccsc12 | 56* | 63% | 2% | 3% | ? | 37*
Cc1ccc(OCc2ccc(C(=O)Nc3nccs3)o2)cc1 | 30 | 0% | -1% | -8% | i | 4
COc1ccc(/C=C/C(=O)c2cc(Br)ccc2O)cc1OC | 9 | -24% | 0% | 0% | ? | -3
NCCSS(=O)(=O)CCN | nt | nt | nt | 3% | nt | nt
CCOC(=O)c1ccc(/C=C2/C=C(c3ccccc3)N(c3ccc(Cl)c(C(=O)O)c3)C2=O)cc1 | 10 | ? | 8% | 3% | 13µM* | -2
CC(C)OCC1CC(CC(=O)Nc2ccc([N+](=O)[O-])cc2)C(=O)O1 (configuration not stated) | 5 | 49% | 1% | 0% | 20% | -3
